Source: PubChem BioAssay AID1039 (National Center for Advancing Translational Sciences (NCATS), 2008)
The source made the active and inactive calls. The call rests on the fitted dose curve.

Test: Normal 2 Cell Viability Secondary Assay for qHTS Assay for Epigenetic Modulators
Details: Normal 2 bronchial epithelial viability, MTS, 4 days
From the text: NIH Molecular Libraries Screening Centers Network [MLSCN] NIH Chemical Genomics Center [NCGC] MLSCN Grant: 1 X01 MH079860-01 Assay Provider: Elisabeth D. Martinez, University of Texas SW Medical Center NCGC Assay Overview: This secondary assay characterizes selected actives identified in the qHTS of the Locus Derepression (LDR) assay (PubChem AID 597). The LDR assay detects the derepression of a GFP reporter that is stably integrated in a region of the genome of murine c127i mammary cells that is presumably silenced. Compounds that cause derepression of the locus to express GFP are identified by enumerating GFP positive cells using a laser-scanning microplate cytometer. […] Normal 2 cell viability was measured using Cell Titer 96 AQueous One (Promega), an assay which detects the ability of metabolically active cells to reduce a tetrazolium salt substrate (MTS), into a soluble formazan product that can be measured by colorimetry.
NCGC Assay Protocol Summary Normal 2 cells were plated in 96-well flat bottom tissue culture dishes (Corning) and grown overnight at 37 C and 5% CO2, then treated with compounds, incubated 4 days, and assayed for viability using the Cell Titer 96 AQueous One kit (Promega) according to the manufacturer's protocol. Absorbance at 490 nm and 650 nm (reference) was measured by a Spectra Max (Molecular Devices). […]

CN1CSC(=S)N(C)C1
outcome: inactive
